CYP2C19 inh = human CYP2C19 inhibition. 96,000 compounds, 21% hits. CYP2C19 Supersomes, luciferin-H EGE luminescence, 30 min. AID 778. inhibition, % at 5 µM;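 active = CYP2C19 inhibition above a set limit at 5 µM in the primary screen, cut at about 50% in these data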;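 also: plate controls were negative control wells for no effect and 2.5 mM tranylcypromine positive control for full effect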
E-sel TNF inh = blocks E-selectin expression induced by TNF alpha. HUVEC TNFa-induced E-selectin immunofluorescence, high content. inhibition, % at 2 µM. 120,000 compounds, 0.71% hits. AID 1246;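 active = inhibition above the batch mean plus 3 SD, and confirmed as a hit on visual image review, cut at about 43% in these data; inconclusive = passes the inhibition cutoff but fails visual image review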;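 also: 0% = TNF-stimulated DMSO wells and 100% = unstimulated control wells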
CYP2C9 inh = inhibitors of human CYP2C9. CYP2C9 Supersomes, luciferin-H conversion, luminescence. inhibition, % at 5 µM. P11712. 96,000 compounds, 20% hits. AID 777;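 active = blocking of liver enzyme CYP2C9 beyond about 50% at 5 µM, limit read from the data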
Target sequence (P11712 whole entry, looked up): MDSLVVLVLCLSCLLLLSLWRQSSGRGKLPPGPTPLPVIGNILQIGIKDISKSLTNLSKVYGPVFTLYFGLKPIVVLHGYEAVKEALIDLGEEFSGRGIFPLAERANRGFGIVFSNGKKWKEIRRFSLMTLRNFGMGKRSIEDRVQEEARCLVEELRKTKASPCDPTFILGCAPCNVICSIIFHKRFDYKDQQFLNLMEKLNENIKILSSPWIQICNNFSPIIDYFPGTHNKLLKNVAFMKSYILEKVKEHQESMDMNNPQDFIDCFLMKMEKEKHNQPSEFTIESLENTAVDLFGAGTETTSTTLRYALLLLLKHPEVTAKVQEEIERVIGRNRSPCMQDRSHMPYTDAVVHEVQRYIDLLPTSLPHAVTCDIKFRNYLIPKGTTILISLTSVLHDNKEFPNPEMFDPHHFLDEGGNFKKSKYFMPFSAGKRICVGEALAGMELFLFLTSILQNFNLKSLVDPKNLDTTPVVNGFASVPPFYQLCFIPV
CYP2C9 act = activators of human CYP2C9 | 96,000 compounds, 1.4% hits | recombinant CYP2C9, luciferin-H conversion, luminescence; stronger effect = higher value; factor 1 = untreated enzyme, 0 = blocked | P11712 | activation factor at 5 µM;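 active = activation factor of 2 or more for CYP2C9 at a 5 µM dose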;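 also: 0 = sulfaphenazole-blocked wells and 1 = vehicle-only wells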
CYP2C19 act = activators of human cytochrome P450 2C19. recombinant CYP2C19, luciferin-H EGE luminescence; stronger effect = higher value; 0 = fully inhibited enzyme, 1 = untreated enzyme. activation factor at 5 µM. 96,000 tested, under 10 active. AID 1025;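 active = activation factor of at least 2 at 5 µM in the primary screen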;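 also: 0 = wells with 2.5 mM tranylcypromine and 1 = vehicle-only wells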
cytoskel mod = modifiers of cytoskeleton assembly. HUVEC TNFa F-actin phalloidin imaging, high content. inhibition, % at 2 µM. 91,000 compounds, 0.18% hits. AID 836;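 active = inhibition above the batch mean plus 3 SD and confirmed as a hit by visual image inspection, cut at about 30% in these data, passing the limit was not always enough; inconclusive = above the inhibition threshold but rejected on visual inspection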
Starred values were filed as active, the others as inactive; ? = inconclusive; · = not tested or not shown. The list is not random: actives were taken first. Their share in the collection is about 22%.

SMILES	CYP2C19 inh	E-sel TNF inh	CYP2C9 inh	CYP2C9 act	CYP2C19 act	cytoskel mod
Cc1nc2ccccc2c(=O)n1/N=C/c1c(O)ccc2oc3c(c12)CCCC3	13.0	·	77.1*	0.2	0.9	·
CSc1nc2ccc(S(=O)(=O)N3CCOCC3)cc2s1	99.5*	-31.2	62.6*	0.4	0	-4.1
Nc1cc(-c2ccc(Br)cc2)nn1S(=O)(=O)c1ccccc1	7.8	·	34.7	0.7	0.9	8.8
O=C(Nc1nccs1)c1ccccc1N=Cc1ccccc1	93.0*	-4.8	79.9*	0.2	0.1	-41.5
COc1cc(/C=C/C(=O)O)cc(S(=O)(=O)NCc2ccc3c(c2)OCO3)c1OC	·	-12.0	·	·	·	·
CCCOc1ccc(C(=O)Nn2c(C)nc3ccccc3c2=O)cc1	3.4	-6.5	46.1	0.5	1	22.9
Cc1cc(C(=O)NCc2ccc(C(=O)O)o2)c(C)o1	0.5	19.6	4.9	1	1	-17.1
COc1ccc(-c2nc(CSCC(=O)N3CCN(c4cccc(C)c4)C(C)C3)c(C)o2)cc1OC (stereo not given)	73.1*	9.9	37.2	0.6	0.3	·
Cc1nn2c(N3CCN(C4CCCC4)CC3)cc(C(C)(C)C)nc2c1-c1ccccc1	-5.3	-5.3	31.2	0.7	1.1	9.0
O=C(CCCn1c(=S)[nH]c2ccccc2c1=O)NC1CCCCC1	31.3	-9.6	-28.1	1.3	0.7	8.2
COc1ccc(OC)c(NC(=O)CSc2nnnn2-c2ccccc2F)c1	21.9	-72.0	-13.7	1.1	0.8	-19.0
COC(=O)C1=C(C)N=C2SC(C#N)=C(N)N2C1c1cc(OC)c(OC)c(OC)c1 (stereo not given)	86.8*	-31.7	93.2*	0.1	0.1	-7.5
O=C(O)[C@H](CO)Nc1ncnc2sc3c(c12)CCC3	10.9	-0.2	-15.7	1.2	0.9	1.3
COCCNS(=O)(=O)c1ccccc1	11.7	2.2	1.6	1	0.9	8.4
Cc1cccc(OCc2nnc(SCc3cc(=O)n4cc(Br)ccc4n3)o2)c1	91.7*	·	89.5*	0.1	0.1	·
CCOc1cc(CNCc2cccs2)cc(Br)c1OCC	73.0*	-42.0	16.8	0.8	0.3	10.5
N#Cc1c(N)n[nH]c1CCCN	-10.5	-12.9	14.2	0.9	1.1	16.7
COc1ccccc1NC(=O)N1CCc2[nH]c3ccc(F)cc3c2C1	66.7*	24.4	-29.6	1.3	0.3	41.8
COc1cc(CCC(=O)OCC(=O)Nc2c(C)cccc2C(C)C)cc(OC)c1OC	·	-2.3	·	·	·	·
Cc1ccc(OCC(=O)Nc2ccc(S(=O)(=O)Nc3ccccn3)cc2)cc1C	·	3.7	·	·	·	·
COc1cccc(CNC(=O)Cn2cc3c(n2)CCCC3)c1	70.1*	-6.4	-22.4	1.2	0.3	·
C=CCn1c(-c2cc(Cl)ccc2OC)n[nH]c1=S	82.2*	·	50.2*	0.5	0.2	0.3
CN(C)S(=O)(=O)c1ccc(Cl)c(C(=O)NCc2ccco2)c1	33.9	12.8	22.2	0.8	0.7	-2.4
O=C(COc1ccc(S(=O)(=O)N2CCCC2)cc1)NCc1ccco1	-13.1	25.1	30.1	0.7	1.1	-14.6
CC1(C)CC(=O)C(C(=S)Nc2ccccc2)=C(NCCN2CCOCC2)C1	11.9	11.6	1.0	1	0.9	11.0
SMILES	CYP2C19 inh	E-sel TNF inh	CYP2C9 inh	CYP2C9 act	CYP2C19 act	cytoskel mod
N#CCSC1=Nc2ccccc2C2=NC(CCC(=O)N3CCN(c4ccccc4)CC3)C(=O)N12 (stereo not given)	15.6	3.6	72.8*	0.3	0.8	-27.2
COCCCNC(=S)NNC(=S)Nc1ccc(F)cc1F	26.2	16.2	41.4	0.6	0.7	-7.3
CCOc1ccc2cc(S(=O)(=O)n3ccnc3C)ccc2c1	30.9	1.5	47.9	0.5	0.7	-6.0
O=C1c2ccccc2CN1CCNS(=O)(=O)c1ccc2ccccc2c1	29.8	14.3	-153.7	2.5*	0.7	-14.4
O=C(CCn1c(=O)oc2ccccc21)Nc1cccc(Cl)c1	55.4*	-4.6	-101.9	2*	0.4	·
O=[N+]([O-])c1ccccc1N/N=C/c1c[nH]c2ccccc12	-13.0	-20.5	-12.4	1.1	1.1	-13.6
O=S(=O)(NCc1cc(-c2ccccc2)no1)c1ccc(Cl)cc1	77.6*	17.9	5.0	0.9	0.2	-15.4

Bioassay records deposited in PubChem by several laboratories.
